# Values without a mark were called inactive. Inconclusive results are not listed. A call without a number means that no potency is given here. The source made the active and inactive calls. Calls come from the whole dose curve; as a rule, active = well fitted curve in the direction sought with a large enough effect in the repeat runs; inconclusive = weak or mixed curves; inactive = no such curve, though single readings can be large; an effect the other way counts as inactive or inconclusive.
# How the values were obtained:
# [1] = Human pregnane X receptor (PXR) small molecule agonists, qHTS cell viability counter screen (AID 1346977); note: nearly all actives have a fitted effect of over 50% in size
# In short: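 Cytotoxicity counter screen run in the same wells as the PXR luciferase assay, using PXR-Luc HepG2 cells in charcoal-stripped serum medium. Viability: CellTiter-Fluor fluorescence after 24hr compound treatment.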
# [2] = Caspase-3/7 induction in HepG2 cells by small molecules, qHTS assay (AID 1346978); note: nearly all actives have a fitted effect of over 15% in size
# In short: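 Wild-type HepG2 cells (2,000/well) were settled 5 h at 37 C, 5% CO2, then exposed to compounds in DMSO for 17 h. Caspase-3/7 activity was read by luminescence 30 min after adding Caspase-Glo 3/7 reagent at room temperature.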
# [3] = Caspase-3/7 induction in CHO-K1 cells by small molecules, qHTS cell viability counter screen (AID 1346979); note: nearly all actives have a fitted effect of over 35% in size
# In short: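 Cytotoxicity counter screen run in parallel with the caspase-3/7 assay: CHO-K1 cells, 16hr compound treatment at 37C, then CellTiter-Fluor for 1hr before fluorescence reading.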
# [4] = Caspase-3/7 induction in CHO-K1 cells by small molecules, qHTS assay (AID 1346980); note: nearly all actives have a fitted effect of over 15% in size
# In short: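 Wild-type cells were seeded at 1,500 per well and settled 5 hr at 37 C, 5% CO2, then exposed to DMSO-dissolved compounds for 17 hr. Caspase-Glo 3/7 reagent was added, and luminescence was read after 30min at room temperature.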
# [5] = Caspase-3/7 induction in HepG2 cells by small molecules, qHTS cell viability counter screen (AID 1346981); note: series mostly up to about 92 µM; nearly all actives have a fitted effect of over 30% in size
# In short: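 HepG2, WT, 2,000 cells/well; 5 hr pre-incubation 37 C/5% CO2; compound pin-transferred from DMSO; 16 hr exposure; CellTiter-Fluor, 1 hr; fluorescence read.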
# [6] = target: Nuclear receptor subfamily 1 group I member 2 (Homo sapiens) (UniProt O75469); assay: Human pregnane X receptor (PXR) small molecule agonists, qHTS assay (AID 1346982); note: nearly all actives have a fitted effect of over 35% in size; note: potency is the fitted concentration of half-maximal effect
# Chain of Nuclear receptor subfamily 1 group I member 2 (Homo sapiens) (O75469 whole entry, looked up): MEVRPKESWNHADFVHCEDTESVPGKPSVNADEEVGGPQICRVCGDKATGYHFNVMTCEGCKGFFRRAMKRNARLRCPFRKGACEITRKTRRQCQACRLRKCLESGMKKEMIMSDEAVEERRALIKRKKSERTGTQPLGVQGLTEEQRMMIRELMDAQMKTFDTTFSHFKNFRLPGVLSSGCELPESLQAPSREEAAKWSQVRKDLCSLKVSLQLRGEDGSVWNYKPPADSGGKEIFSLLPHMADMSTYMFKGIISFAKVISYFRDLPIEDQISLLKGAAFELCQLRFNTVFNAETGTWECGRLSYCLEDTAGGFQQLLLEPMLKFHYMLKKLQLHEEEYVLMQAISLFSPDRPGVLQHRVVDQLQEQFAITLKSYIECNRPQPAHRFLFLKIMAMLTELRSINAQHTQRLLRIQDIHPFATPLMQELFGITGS
# In short: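 Luciferase signal from ONE-Glo (30 min, room temperature) measured activation of hPXR-driven CYP3A4 reporter expression in PXR-Luc HepG2 cells treated with compounds for 24 hr at 37 C.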
# [7] = target: Cytochrome P450 2D6 (Homo sapiens) (UniProt P10635); assay: Cytochrome P450 Family 2 Subfamily D Member 6 (CYP2D6) small molecule antagonists: luciferase reporter qHTS assay (AID 1671196); note: nearly all actives have a fitted effect of over 50% in size; note: potency is the fitted concentration of half-maximal effect; for activity change, negative = inhibition: series mostly up to about 120 µM
# Chain of Cytochrome P450 2D6 (Homo sapiens) (P10635 whole entry, looked up): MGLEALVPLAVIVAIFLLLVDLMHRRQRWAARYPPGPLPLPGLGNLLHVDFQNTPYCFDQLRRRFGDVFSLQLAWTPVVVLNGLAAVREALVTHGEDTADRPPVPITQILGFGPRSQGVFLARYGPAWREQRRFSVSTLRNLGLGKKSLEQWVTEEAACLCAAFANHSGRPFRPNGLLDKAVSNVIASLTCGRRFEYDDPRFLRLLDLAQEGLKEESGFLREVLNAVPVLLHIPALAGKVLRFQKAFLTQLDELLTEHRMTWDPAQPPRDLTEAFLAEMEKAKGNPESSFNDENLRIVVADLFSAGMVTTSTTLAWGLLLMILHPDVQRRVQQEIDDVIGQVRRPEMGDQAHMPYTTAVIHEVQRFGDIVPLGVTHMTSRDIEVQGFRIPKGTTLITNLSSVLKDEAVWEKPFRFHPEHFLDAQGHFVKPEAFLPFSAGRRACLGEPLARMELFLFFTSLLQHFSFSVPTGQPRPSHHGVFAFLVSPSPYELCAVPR
# In short: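 Read-out is luminescence from luciferin formed by CYP2D6 turnover of a proluciferin substrate, recorded as relative luminescence units. Reactions ran 1 h at room temperature after NADPH regeneration solution was added.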
# [8] = target: Nuclear receptor subfamily 1 group I member 2 (Rattus norvegicus) (UniProt Q9R1A7); assay: Rat pregnane X receptor (rPXR) activation by small molecules, qHTS assay (AID 1346983); conditions: rPXR luciferase reporter cells, One-Glo luminescence, 24 h; max activation: stronger effect = higher value; note: nearly all actives have a fitted effect of over 20% in size
# Chain of Nuclear receptor subfamily 1 group I member 2 (Rattus norvegicus) (Q9R1A7 whole entry, looked up): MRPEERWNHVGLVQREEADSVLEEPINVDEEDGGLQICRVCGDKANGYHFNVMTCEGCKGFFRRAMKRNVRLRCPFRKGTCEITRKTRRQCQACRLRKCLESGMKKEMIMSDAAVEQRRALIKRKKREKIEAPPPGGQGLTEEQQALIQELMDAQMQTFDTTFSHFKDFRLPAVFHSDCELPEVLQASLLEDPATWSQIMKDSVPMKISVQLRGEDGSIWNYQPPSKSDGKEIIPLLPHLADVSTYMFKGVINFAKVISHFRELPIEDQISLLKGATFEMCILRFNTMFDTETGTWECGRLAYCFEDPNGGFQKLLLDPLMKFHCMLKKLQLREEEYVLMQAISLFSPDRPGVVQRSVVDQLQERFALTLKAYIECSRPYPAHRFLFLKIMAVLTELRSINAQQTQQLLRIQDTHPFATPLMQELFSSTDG
# In short: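 Cell-based rPXR luciferase reporter assay, 2,000 cells per well, rested 5hr at 37 C before compound addition in DMSO, then 24 hr at 37 C. One-Glo reagent was added and luminescence read after 30 min at room temperature.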
# [9] = target: Nuclear receptor subfamily 1 group I member 2 (Homo sapiens) (UniProt O75469); assay: Human pregnane X receptor (PXR) activation by small molecules, qHTS assay (AID 1346985); note: nearly all actives have a fitted effect of over 40% in size
# In short: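 DPX-2 cells (HepG2 co-transfected with a PXR response element and a CYP3A4-promoter luciferase construct) were seeded at 2,000 per well, rested 5 hr at 37C, then exposed to DMSO-dissolved compounds for 24 hr. Activation was read as luciferase luminescence.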
compound,measurement,setting,value
COc1c(N2CCNC(C)C2)c(F)cc2c(=O)c(C(=O)O)cn(C3CC3)c12 (stereo not given),Potency,[1],inactive
same,outcome,[2],inactive
same,Potency,[3],inactive
same,outcome,[4],inactive
same,Potency,[5],inactive
same,Potency,[6],inactive
same,Potency,[7],inactive
CC(C)(N)C#N,Potency,[1],inactive
same,outcome,[2],inactive
same,Potency,[3],inactive
same,outcome,[4],inactive
same,Potency,[5],inactive
same,Potency,[6],inactive
same,Potency,[7],inactive
Cc1ccnc(NS(=O)(=O)c2ccc(N)cc2)n1,Potency,[1],inactive
same,outcome,[2],inactive
same,Potency,[3],inactive
same,outcome,[4],inactive
same,Potency,[5],inactive
same,Potency,[6],inactive
same,max activation,[8],-0.793%
same,Potency,[9],inactive
same,Potency,[7],inactive
Cc1nc2ccc(CN(C)c3ccc(C(=O)N[C@@H](CCC(=O)O)C(=O)O)s3)cc2c(=O)[nH]1,Potency,[1],inactive
same,outcome,[2],inactive
same,Potency,[3],inactive
same,outcome,[4],inactive
same,Potency,[5],inactive
same,Potency,[6],inactive
same,max activation,[8],-1.92%
same,Potency,[9],inactive
same,Potency,[7],inactive
CC1=CCC(O)(C(C)C)CC1 (stereo not given),Potency,[1],inactive
same,outcome,[2],inactive
same,Potency,[3],inactive
same,outcome,[4],inactive
same,Potency,[5],inactive
same,Potency,[6],inactive
same,Potency,[7],inactive
CCCCCCCCCCOc1cc2c(=O)c(C(=O)OCC)c[nH]c2cc1OCC,"activity change, negative = cytotoxicity",[1],-1.67% [at 8.39 µM]
same,caspase activation,[2],0.159% [at 8.39 µM]
same,"activity change, negative = cytotoxicity",[3],0.813% [at 8.39 µM]
same,caspase-3/7 activation,[4],1.97% [at 8.39 µM]
same,"activity change, negative = cytotoxicity",[5],2.55% [at 8.39 µM]
same,activation,[6],-4.21% [at 8.39 µM]
same,max activation,[8],-1.23%
same,Potency,[9],inactive
same,"activity change, negative = inhibition",[7],-50% [at 10.5 µM]
CC[N+](C)(CC)CCOC(=O)C1c2ccccc2Oc2ccccc21,Potency,[1],inactive
same,outcome,[2],inactive
same,Potency,[3],inactive
same,outcome,[4],inactive
same,Potency,[5],inactive
same,Potency,[6],inactive
same,max activation,[8],0.786%
same,Potency,[7],2.75 µM (active)
CC(C)CC(C)(N)C#N (stereo not given),Potency,[1],inactive
same,outcome,[2],inactive
same,Potency,[3],inactive
same,outcome,[4],inactive
same,Potency,[5],inactive
same,Potency,[6],inactive
same,Potency,[7],inactive
Nc1ccn([C@@H]2O[C@H](CO)[C@@H](O)[C@@H]2O)c(=O)n1,Potency,[1],inactive
same,outcome,[2],inactive
same,Potency,[3],inactive
same,outcome,[4],inactive
same,Potency,[5],inactive
same,Potency,[6],inactive
same,Potency,[7],inactive
Cc1nc(C2CCCCC2)c(-c2ccc(S(N)(=O)=O)c(F)c2)o1,Potency,[1],inactive
same,outcome,[2],inactive
same,Potency,[3],inactive
same,outcome,[4],inactive
same,Potency,[5],inactive
same,Potency,[6],21.1 µM (active)
same,Potency,[7],13.8 µM (active)
CCOc1c(N2CCOCC2)cnn(C)c1=O,Potency,[1],inactive
same,outcome,[2],inactive
same,Potency,[3],inactive
same,outcome,[4],inactive
same,Potency,[5],inactive
same,Potency,[6],inactive
same,Potency,[7],inactive
CCCCN(CCC(=O)OCC)C(C)=O,Potency,[1],inactive
same,outcome,[2],inactive
same,Potency,[3],inactive
same,outcome,[4],inactive
same,Potency,[5],inactive
same,Potency,[6],inactive
same,Potency,[7],inactive
COc1ccccc1OCC1CNC(=O)O1 (stereo not given),Potency,[1],inactive
same,outcome,[2],inactive
same,Potency,[3],inactive
same,outcome,[4],inactive
same,Potency,[5],inactive
same,Potency,[6],inactive
same,Potency,[7],inactive
CC(C)[C@H]1CC[C@@H](C)CC1=O,Potency,[1],inactive
same,outcome,[2],inactive
same,Potency,[3],inactive
same,outcome,[4],inactive
same,Potency,[5],inactive
same,Potency,[6],inactive
same,Potency,[7],inactive

# — PubChem BioAssay (Tox21)
